Shown are actives, neighbours in structure and some others; about 5.7% of the full set was active somewhere.
TGFb inhibitor – inhibitors of TGF-b signaling; 1.2% of 410,000 active; HepG2 CAGA-GFP TGF-b/SMAD3 reporter, GFP fluorescence, 18 h; TGF-beta stimulated, 500 pg/mL final; Potency, µM (doses to about 46.1 µM), for the others: at the highest dose activity, negative = inhibition, actives largely listed as inhibitors; note: potency is the fitted concentration of half-maximal effect; % is set by controls: 0 for no effect and ±100 for the full control effect; nearly all actives have a fitted effect of over 65% in size
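First, reporter cells (HEPG2 CAGA-GFP) rested 2 h at 37 degrees C. Next, compounds were pinned in and TGF-beta added to 500 pg/mL final. After 18 h, GFP was imaged per cell and summed per well.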
ATXN2 expr inh – ATXN2 expression inhibition; 0.72% of 360,000 active; HEK-293 ATXN2-luciferase reporter, luminescence, 24 h; Potency, µM (titrated, usually from 57 µM), without a hit: at the highest dose activity change, negative = inhibition, hits mostly inhibitors; note: potency is the fitted concentration of half-maximal effect; % is set by controls: 0 for no effect and ±100 for the full control effect; nearly all actives have a fitted effect of over 55% in size
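ATXN2-luciferase reporter cells (luciferase flanked by upstream and downstream ATXN2 gene portions) were treated 24 h at 37 °C with compounds at up to 57 uM. SteadyGlo luminescence gave expression; GF-AFC fluorescence gave viability.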
HepG2 tox-1 – HepG2 cytotoxicity, counter-screen for TGF-b inhibitors. Potency, µM (titrated, usually from 46.1 µM), for the others: at the highest dose activity change, negative = cytotoxicity, hits mostly cytotoxic. 0.76% of 410,000 active. HepG2 CAGA-GFP viability, ATP luminescence, 18 h. AID 588856; note: potency is the fitted concentration of half-maximal effect
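CellTiter-Glo luminescence gave cytotoxicity after 18 hours at 37 degrees C. The cells were HepG2 CAGA-GFP in 1% FBS DMEM, stimulated with 500 pg/mL TGF-beta after compound addition. %Activity was normalised to no-cell wells (complete cell-killing) and DMSO (no toxicity), and curves were fitted and classified.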
S2 tox – reduces viability in counter-screen for ATXN expression inhibitors; S2 cells (HEK-293 line with an ATXN2-luciferase reporter) viability, CellTiter-Fluor protease fluorescence, 24 h; Potency, µM (doses to about 56.7 µM), actives largely listed as cytotoxic; 0.49% of 400,000 active; AID 651635; note: potency is the fitted concentration of half-maximal effect; nearly all actives have a fitted effect of over 40% in size
IL1B secr inh – inhibitors of inflammasome signaling (IL-1 beta secretion). THP-1 LPS/ATP IL-1B secretion, AlphaLISA, 16 h; active compounds read low. activity change, % at 57.5 µM. 4.7% of 360,000 active. AID 743279; in the data active = activity change below about -50%; inconclusive = mostly about -30% to -49%; note: % is set by controls: 0 for no effect and ±100 for the full control effect
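Secreted IL-1B measured by AlphaLISA bead assay after 16 h compound exposure of THP-1 cells; compounds (final up to 57.5 uM) added 1 h before LPS (250 ng/mL) and ATP (1.25 mM) stimulation; lower signal means less secretion.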
TGFb confirm – TGF-b pathway inhibition, cherry-pick retest. shares compounds with TGFb inhibitor. HepG2 CAGA-GFP TGF-b reporter, GFP fluorescence, 18 h; cells stimulated with TGF-beta, 500 pg/mL. Potency, µM (series often up to 46.1 µM), without a hit: top-dose activity, negative = inhibition, hits mostly inhibitors. 63% of 1,600 active; note: potency is the fitted concentration of half-maximal effect; % is set by controls: 0 for no effect and ±100 for the full control effect; nearly all actives have a fitted effect of over 65% in size
HepG2 tox-2 – HepG2 cytotoxicity, TGF-b inhibitor counterscreen. HepG2 CAGA-GFP viability, ATP luminescence, 18 h; cells stimulated with TGF-beta, 500 pg/mL. 27% of 1,600 active. shares compounds with TGFb inhibitor. AID 720535. Potency, µM (top dose mostly 46.1 µM), for the others: at the highest dose activity, negative = cytotoxicity, hits mostly inhibitors; note: potency is the fitted concentration of half-maximal effect; % is set by controls: 0 for no effect and ±100 for the full control effect; nearly all actives have a fitted effect of over 70% in size
TGFb CCL64 inh – orthogonal confirmation of TGF-b inhibitors in CCL64 cells. shares compounds with TGFb inhibitor. CCL64 CAGA-GFP reporter, TGF-b stimulated, GFP fluorescence, 18 h. Potency, µM (top dose mostly 46.1 µM), inactives show at the highest dose activity, negative = inhibition, usual class: inhibitors. 41% of 1,600 active. AID 720536; note: potency is the fitted concentration of half-maximal effect; nearly all actives have a fitted effect of over 65% in size
COP TGFb inh – TGF-b inhibition validated with COP promoter | AID 720537 | HepG2 COP-GFP TGF-b reporter, GFP fluorescence, 18 h; cells stimulated by added recombinant TGF-beta | shares compounds with TGFb inhibitor | 3% of 1,600 active | Potency, µM (highest dose often 46.1 µM), for the others: at the highest dose activity, negative = inhibition, most hits filed as inhibitors; note: potency is the fitted concentration of half-maximal effect; nearly all actives have a fitted effect of over 70% in size
* marks the source's active call; other numbers are inactive results; i = inactive; ? = inconclusive; nt = no result given. Unless noted, calls come from the whole dose curve; as a rule, active = well fitted curve in the direction sought with a large enough effect; inconclusive = small, poorly fitted or top-dose-only effect, or another doubt; inactive = no such curve, though single readings can be large; an effect the other way counts as inactive or inconclusive.

SMILES	TGFb inhibitor	ATXN2 expr inh	HepG2 tox-1	S2 tox	IL1B secr inh	TGFb confirm	HepG2 tox-2	TGFb CCL64 inh	COP TGFb inh
O=C(CCS(=O)(=O)c1ccccc1)Nc1nc2ccc(F)cc2s1	3.5µM*	-11%	-21%	i	7	1.2µM*	-27%	10µM*	31%
CNC(=S)N/N=C/c1cc(C)n(-c2ccc(Cl)c(Cl)c2)c1C	13µM*	0%	-3%	i	-8	21µM*	?	?	34%
Cc1ccccc1NC(=O)c1c(C)oc2ccc(O)c(CN3CCN(C)CC3)c12	-6%	-2%	-3%	i	nt	nt	nt	nt	nt
CCCSc1ncc(Cl)c(C(=O)N2CCN(c3cccc(Cl)c3)CC2)n1	nt	nt	-19%	nt	nt	nt	nt	nt	nt
O=C(/C=C/c1cccc(Cl)c1)c1nc2ccccc2[nH]1	?	?	-72%	?	-17	nt	nt	nt	nt
CCn1c(C(=O)N2CCCC(C(=O)NCCc3ccc(C)cc3)C2)cc2sccc21 (centres undefined)	13µM*	?	-26%	?	-54*	?	-21%	-25%	-7%
COC(=O)C(Cc1c[nH]c2ccccc12)NC(=O)c1cncc(Br)c1 (centres undefined)	-8%	-10%	-14%	i	26	nt	nt	nt	nt
O=C(Cc1csc(NC(=O)Nc2ccc(Cl)cc2)n1)NC1CCCC1	11µM*	3%	-23%	i	-53*	16µM*	-28%	?	23%
CC[C@@H]1C(c2ccccc2)=NN(c2ccccc2)[C@H]1C(=O)N1CCOC1=O	?	-12%	-20%	nt	5	-13%	0%	-2%	-10%
COc1ccc(CC2(CO)CCN(Cc3ccc4c(c3)CCO4)CC2)cc1	0%	-26%	-12%	nt	?	nt	nt	nt	nt
CC1=Nc2ccccc2/C1=C\c1sc(Nc2ccc(C)cc2)nc1O	11µM*	-4%	-3%	?	-53*	5.2µM*	?	5.2µM*	17%
Cc1ccc(NS(=O)(=O)c2ccc(OCC(=O)Nc3cccc([N+](=O)[O-])c3)c(C)c2)cc1	11µM*	?	-20%	?	?	-78%	-25%	10%	37%
C=CC[C@H](CC(=O)N[C@H](CO)Cc1ccccc1)C(=O)N[C@H](COC(=O)[C@@H](CC=C)Cc1ccc(F)cc1)Cc1c[nH]c2ccccc12	-19%	-13%	-9%	?	-10	nt	nt	nt	nt
CC1(C)CC(=O)C2=C(C1)NC1=C(C(=O)c3ccccc31)C2c1cccnc1 (centres undefined)	3%	nt	4%	?	9	nt	nt	nt	nt
CCCCn1cc(S(=O)(=O)c2ccc(Cl)cc2)c(=O)c2cc(F)c(N3CCCC(C)C3)cc21 (centres undefined)	-27%	nt	-1%	nt	nt	nt	nt	nt	nt
CCCCn1c(NC(=O)c2ccco2)c(S(=O)(=O)c2ccc(C)cc2)c2nc3ccccc3nc21	?	2%	-6%	nt	0	3%	-20%	16µM*	32%
CCS(=O)(=O)c1ncc(Cl)c(C(=O)Nc2ccc(S(=O)(=O)N3CCC(C)CC3)cc2)n1	4.5µM*	-23%	1.8µM*	14µM*	-104*	4.6µM*	4.6µM*	2.1µM*	9.2µM*
CNc1ccc(/C=C/c2ccnc3ccccc23)cc1	-23%	nt	-46%	nt	nt	nt	nt	nt	nt
CCOc1ccc(CCNC(=O)c2ccc3c(c2)c(C)c(C)n3Cc2ccccc2)cc1OCC	?	nt	-31%	nt	nt	nt	nt	nt	nt
CC(C)(C)c1cc(C(c2cccnc2)N2CCN(CCO)CC2)cc(C(C)(C)C)c1O (centres undefined)	7.9µM*	?	13µM*	nt	-102*	5.2µM*	15µM*	4.6µM*	?
CC(=O)NC1CC2CCCC(C1)N2C(=O)Nc1ccc(Cl)c(C(F)(F)F)c1 (centres undefined)	?	-3%	1%	i	0	nt	nt	nt	nt
CN1CCN(c2ccc(NC(=O)c3ccc([N+](=O)[O-])o3)cc2Cl)CC1	10µM*	-27%	-64%	20µM*	-96*	8.2µM*	16µM*	23µM*	16%
COc1ccc2[nH]c(C)cc2c1	-9%	nt	-20%	nt	nt	nt	nt	nt	nt
CC(=O)N1CCc2c(sc3c2c(=O)n(-c2ccccc2)c(=O)n3Cc2cccc(C(F)(F)F)c2)C1	?	?	-61%	i	nt	nt	nt	nt	nt
CSc1ccc(CCNC(=O)C(C)n2nc(C)c3sc4ccccc4c3c2=O)cc1 (centres undefined)	nt	nt	1%	nt	nt	nt	nt	nt	nt
SMILES	TGFb inhibitor	ATXN2 expr inh	HepG2 tox-1	S2 tox	IL1B secr inh	TGFb confirm	HepG2 tox-2	TGFb CCL64 inh	COP TGFb inh
CCOc1ccc(CCN2C(=S)N([C@@H](CC(C)C)CN3CCCC3CN3C(=S)NC[C@@H]3Cc3ccc(O)cc3)C[C@@H]2Cc2ccc(O)cc2)cc1 (some centres undefined)	7.1µM*	?	13µM*	?	-71*	21µM*	?	13µM*	53%
NC(=O)CC(NC(=O)c1ccccc1)c1ccc(N2CCC(Cc3ccccc3)CC2)c([N+](=O)[O-])c1 (centres undefined)	6.3µM*	?	-35%	?	-20	23µM*	?	?	67%
OC(COC(c1ccccc1)c1ccccc1)CN1CCN(c2cccc(Cl)c2)CC1 (centres undefined)	16µM*	-12%	-13%	?	?	18µM*	?	?	41%
COc1cc(NC(=O)CC2C(=O)N(c3ccc(Cl)cc3)C(=O)N2Cc2cccs2)cc(OC)c1 (centres undefined)	?	nt	-42%	nt	nt	nt	nt	nt	nt
CCn1c(N2CCN(S(=O)(=O)CC)CC2)nc2ccccc21	6%	3%	0%	i	26	nt	nt	nt	nt
Cc1cccc(N2CCN(CC(=O)NCC3CCCCC3)CC2)c1C	10µM*	-20%	-38%	i	-24	-24%	-6%	?	12%
Nc1ncnc2nc(SCC(=O)Nc3ccccc3F)[nH]c12	7.9µM*	12%	-1%	i	75	10µM*	-13%	16µM*	1%
